# An excerpt weighted towards active compounds, which were near 2.1% of everything screened.
# D2 ag-1: agonists of human D2 dopamine receptor; P14416; AID 485358; activation, % at 2 µM; HEK293 T-REx D2 cells, calcium flux agonist mode; 340,000 tested, 0.53% active;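 active means activation over 3 SD above normal in the single-dose calcium agonist read, cut at about 30% in these data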; further: 0% is about no effect
# Target sequence (P14416 whole entry, looked up): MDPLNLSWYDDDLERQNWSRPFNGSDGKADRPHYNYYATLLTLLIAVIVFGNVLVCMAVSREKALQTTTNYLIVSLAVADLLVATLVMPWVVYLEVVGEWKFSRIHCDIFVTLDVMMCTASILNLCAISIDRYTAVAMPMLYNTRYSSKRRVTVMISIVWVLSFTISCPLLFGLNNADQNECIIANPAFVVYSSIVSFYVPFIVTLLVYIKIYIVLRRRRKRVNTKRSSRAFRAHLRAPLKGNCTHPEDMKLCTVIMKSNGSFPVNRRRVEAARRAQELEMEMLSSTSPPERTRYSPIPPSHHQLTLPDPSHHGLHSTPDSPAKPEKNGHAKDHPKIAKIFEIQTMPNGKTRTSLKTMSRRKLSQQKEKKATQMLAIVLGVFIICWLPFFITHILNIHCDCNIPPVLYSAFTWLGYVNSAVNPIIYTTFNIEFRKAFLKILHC
#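 HEK293 Trex D2 cells, tetracycline-induced, o/n 30 C 5% CO2; no-wash Ca dye, RT 30–90 min; 10-cycle baseline, 23 nl cpd added, kinetic Ca read 180 s; agonist hits = positive Ca response.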
# D2 PAM-1: potentiates the human D2 dopamine receptor allosterically | DiscoveRx D2 beta-arrestin cells, luminescence, 90 min; 100% = 57 uM dopamine signal | potentiation, % (concentration not given with the values) | 360,000 tested, 0.23% active; in the data active means potentiation above about 50%; inconclusive means mostly about 30% to 49%
#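 D2 cells co-treated with compound plus 50 nM dopamine (EC20) for 90 min at 37 deg C to detect potentiation. Beta-arrestin recruitment was read as enzyme-fragment luminescence after 1 h at ambient temperature. Full response was set by 57 uM dopamine.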
# D2 ag-2: agonists of human D2 dopamine receptor (beta-arrestin) | 360,000 tested, 0.084% active | P14416 | DiscoveRx PathHunter D2 beta-arrestin, luminescence, 90 min; 100% = 57 uM dopamine signal | activation, % (concentration not given with the values); in the data active means activation above about 40%; inconclusive means between about 15% and that limit
#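 Agonist mode: compounds alone added to overnight-plated D2 PathHunter cells for 90 min at 37 C, with 57 uM final dopamine (EC100) defining full response. Beta-arrestin recruitment detected by chemiluminescent reagent, read after 1 h at ambient temperature.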
# D2 antagonist: D2 dopamine receptor (human) antagonism; HEK293 TREx D2 cells, calcium flux, dopamine EC80; inhibition, % at 10 µM; 340,000 tested, 2% active; in the data active means inhibition above about 30%; inactive means below that, where a call was filed; further: 0% is about no effect
#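 Calcium mobilization kinetics were recorded at 1 s intervals in tetracycline-induced HEK293 T-REx D2 cells, first for 180 s after compound addition and then 180 s after EC80 dopamine.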
# LDHA block: inhibitors of human lactate dehydrogenase A; purified LDHA, NADH/diaphorase-resazurin fluorescence; hits give low values; activity change, % (values are at about 110 or 230 µM); 480,000 tested, 0.15% active; AID 1347041; in the data active means activity change below about -30%; inconclusive means mostly about -25% to -30%;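 further: plate controls were DMSO wells for no effect and wells without enzyme for full effect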
#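 Remaining NADH was detected by diaphorase (0.133 mg/mL) converting 37 µM resazurin to fluorescent resorufin, read at 0 and 20 minutes. The preceding 5-minute room-temperature reaction used 2 nM LDHA, 0.2 mM sodium pyruvate and 0.06 mM NADH at pH 7.4.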
# D2 PAM-2: D2 dopamine receptor (human) potentiation; HEK293 T-REx D2, calcium flux, EC20 dopamine potentiation; AID 485347; 340,000 tested, 0.34% active; potentiation, % at 10 µM;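 active means potentiation over 3 SD above the plate norm, cut at about 30% in these data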; further: 0% is about no effect
#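 Potentiation of an EC20 dopamine calcium response is measured in a force-coupled, tetracycline-inducible Hek293 Trex D2 line. Compound-only kinetic reads over 180 s flag agonists before dopamine addition.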
# The depositor's hits bear a star; u = inconclusive; x = not tested or not shown; ! = not confirmed by another sample.
SMILES,D2 ag-1,D2 PAM-1,D2 ag-2,D2 antagonist,LDHA block,D2 PAM-2
Cc1cccc(C(=O)OCC(=O)N2c3ccccc3CC2C)c1C (stereo not given),x,-9.4,-0.9,x,-1.4,x
O=C(c1ccc(Br)s1)N(Cc1ccc(Br)cc1)C1CC1,x,x,x,x,4.9,x
C=CCN(CC=C)CCOc1ccc(C)cc1[N+](=O)[O-],-1.0,-6.1,0.9,38.3*,-18.6,-22.7
Cc1ccccc1Nc1cc(C)c2ccccc2n1,x,x,x,x,-0.6,x
COc1ccccc1C(=O)N1CCN(Cc2cccnc2)CC1,-0.2,-4.1,-3.4,-13.4,-32.6*,-7.2
CCN(CC)CCCNc1oc(-c2ccco2)nc1S(=O)(=O)c1ccc2c(c1)OCCO2,x,x,x,x,-2.3,x
COCCn1c(-c2ccc(NC(C)=O)cc2)nc2c1c(=O)[nH]c(=O)n2CC(C)C,0.4,-2.7,-1.5,30.5*,-3.6,0.3
OCCN1CCN(C(=S)Nc2cccc(C(F)(F)F)c2)CC1,-0.3,-9.6,-4.4,0.4,-32.8*!,-2.2
S=C(NCc1ccccc1Cl)Nc1cc(Cl)cc(Cl)c1,x,x,x,x,2.9,x
N/C(Cc1ccc(Cl)cc1)=N\OC(=O)Cc1ccc([N+](=O)[O-])cc1,-1.5,85.6*,u,-5.3,11.6,2.2
O=S(=O)(c1ccc(Cl)cc1)n1cccn1,0.5,-1.1,-2.4,40.4*,-2.4,-7.0
O=C(NCC(Cl)c1ccc2ccccc2c1)c1c(F)cccc1F (stereo not given),0.3,-12.9,2.5,68.8*,-4.3,0.2
COc1ccc2c3c(ccc2c1)C(=O)/C(=C/O)CC3,x,52.3*,u,x,42.0,x
COc1ccc(/C=N/NC(=O)c2sccc2OCc2ccc(F)cc2)cc1OC,-0.6,17.1,-2.4,36.7*,-0.6,-8.2
CCCCCC[N+](C)(C)CC/C=C1/c2ccccc2Sc2ccc(Cl)cc21,-2.3,-9.0,2.7,75.3*,1.9,-26.1
O=C(NCc1ccc(F)cc1)C1CCCN(C(=O)c2cccc(C(F)(F)F)c2)C1 (stereo not given),x,x,x,x,-4.7,x
Nc1ccc(-c2nc3ncccc3o2)cc1,0.1,-1.2,-3.2,32.8*,-1.5,1.7
COc1ccc(/C(N)=N/OC(=O)c2ccc(C)c([N+](=O)[O-])c2)cc1,0.1,132.0*,u,-0.3,-1.6,-1.2
CCN(CC)C(=O)c1cc(-c2ccc(C)s2)nc2ccccc12,x,x,x,x,14.7,x
COc1ccc(NC(=O)C2CCCN(C(=O)Nc3ccc(F)cc3)C2)cc1 (stereo not given),0.4,-20.3,-6.1,3.0,-16.8,-2.4
CN(Cc1ccco1)C(=O)c1cc(-c2cccs2)nc2ccccc12,x,x,x,x,16.1,x
Cc1ccc(-c2[nH]ncc2CNCc2cccnc2)cc1,x,x,x,x,-6.8,x
N#Cc1ccc(/C=N/Nc2cccc(Cl)c2)cc1,x,x,x,x,11.4,x
Clc1cc(Cl)c(OCc2nc(-c3ccccn3)no2)cc1Cl,1.8,-5.2,-2.7,-19.3,-9.6,-1.7
N/C(=N\c1nc2ccccc2o1)NC(=O)c1ccccc1,0.5,-11.1,8.3,-10.7,-4.5,2.5
SMILES,D2 ag-1,D2 PAM-1,D2 ag-2,D2 antagonist,LDHA block,D2 PAM-2
COc1ccc(-n2c(CN3CCN(c4ccccn4)CC3)nc3ccc([N+](=O)[O-])cc3c2=O)c(OC)c1,35.9*,-7.6,-0.1,6.3,1.4,-6.4
CCC(=O)Nc1ccc(-c2csc(Nc3cccc(OC)c3)n2)cc1,x,x,x,x,6.9,x
CCOC(=O)c1ccc(NC(=O)CN2C(=O)NC3(CCCCCCC3)C2=O)cc1,-0.1,1.0,2.3,38.4*,-0.3,13.8
CCc1nnc(NC(=O)CCC(=O)Nc2ccc(C)cc2)s1,1.0,-10.9,-8.9,43.2*,-11.6,-8.6
CCc1n[nH]c(=S)n1/N=C/c1ccc(NC(C)=O)cc1,0.0,-39.8,-5.4,-1.7,1.4,11.5
CCc1nc2ccccc2c(C(=O)OC(C)C(=O)NC(N)=O)c1C (stereo not given),x,x,x,x,-4.5,x
O=C(C1CC1)N1CCc2cc(Br)cc(S(=O)(=O)NCCCN3CCCC3)c21,0.4,-10.5,-1.7,38.8*,-15.9,-11.1
Cc1cc(N2CCN(C(C(=O)O)c3c[nH]c4ccc(Br)cc34)CC2)nc2ccccc12 (stereo not given),x,x,x,x,0.6,x
CCCCN1C(=O)C(O)=C(C(C)=O)C1c1ccccc1 (stereo not given),-1.3,8.5,-0.5,-10.5,-3.1,-0.8
Cc1cccc(C(=O)O[C@H]2[C@H](C)NS(=O)(=O)[C@H]3CC4C=C[C@]23O4)c1,x,-9.6,-3.1,x,-5.1,x
c1ccc(Cn2nnc3c(N4CCc5ccccc54)ncnc32)cc1,0.5,-19.8,-0.7,-18.5,-14.1,35.6*
Cc1cc(CN2CCCC(C(=O)Nc3cccc(-n4cccn4)c3)C2)cc(C)c1O (stereo not given),1.2,-33.7,-3.9,38.0*,-6.8,-21.7
O=C(CN1CCC(NC(=O)C2CC2)CC1)Nc1cccc(F)c1,0.2,-19.0,-3.3,31.5*,-12.4,-21.2
Cc1ccc2[nH]cc(CCNC(=O)c3ccc(F)cc3)c2c1,x,x,x,x,0.2,x
O=C(O)CNC(=O)c1ccc(NC(=O)/C(=C/c2ccccc2)NC(=O)c2ccco2)cc1,1.1,-10.7,-6.4,2.8,-2.3,3.1
COc1ccccc1N1CCN(C2CCCN(Cc3ccc(Cl)cc3)C2)CC1 (stereo not given),0.3,-25.2,0.1,37.1*,-5.2,-20.9
O=S(=O)(Nc1nc2ccccc2nc1Nc1cccc(C(F)(F)F)c1)c1cccs1,x,x,x,x,-2.3,x
COc1ccccc1C(C)NC(=O)Cn1c(=O)c2c(ncn2C)n(C)c1=O (stereo not given),x,x,x,x,7.5,x
CCCCN1C(=O)c2ccc(C(=O)Nc3ccccc3N3CCOCC3)cc2C1=O,2.7,-28.0,-6.1,43.8*,-1.9,6.8
COc1ccccc1N1CCN(CC(=O)NCC2CCCO2)CC1 (stereo not given),1.5,-32.0,-2.3,0.7,-43.3*,-18.7
CC(C)c1nnc(NC(=O)CCC(=O)Nc2ccc3cn[nH]c3c2)s1,-0.5,-17.1,-2.8,60.6*,2.5,-8.2
CCNC(=O)Nc1ccc(-n2nc(C)c(C(=O)OCC)c2C)nc1,-1.0,-4.8,1.9,45.0*,-0.4,1.4

# Compound activity as filed in PubChem BioAssay.
